{"source": "PubChem BioAssay (NCI)", "note": "Compounds without any hit were thinned out: in the full panel of roughly 83,000, 20% have a hit.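 Single-dose data. Exposure time 48 hours. Values below 10 considered active.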 A number with no mark means an inactive call. The source made the active and inactive calls."}
{"tested_on": "HL-60(TB) leukemia", "assay": "NCI-60 one-dose screen, 48 h (100 = growth as untreated, 0 = no growth, -100 = all killed)", "settings": "10 µM unless noted"}
{"smiles": "CC(C)c1sc(NC(=O)c2cc(NC(=O)c3cc(NC(=O)c4cscn4)cn3C)cn2C)nc1C(=O)NCCCN(C)C", "growth": "-22.6% (active)"}
{"smiles": "COc1ccc2[nH]c(=O)c(CSc3ccccc3Nc3nccc(-c4ccc(Cl)cc4)n3)cc2c1", "growth": "23.2%"}
{"smiles": "CC(=O)c1ccc2c(N)c(C(=O)Nc3ccc(C(F)(F)F)cc3)sc2n1", "growth": "50%"}
{"smiles": "Cc1nn(-c2ccccc2)c2ncn(CC(=O)N/N=C/c3ccccc3O)c(=O)c12", "growth": "6.2% (active)"}
